Unmarked numbers belong to inactive results. Records with an inconclusive call do not appear. The source made the active and inactive calls. Unless noted, calls follow the shape of the dose curve; as a rule, active = well fitted curve in either direction with a large enough effect (not every such curve was filed as active); inconclusive = small, poorly fitted or top-dose-only effect, or another doubt; inactive = flat fitted curve, though single readings scatter.
Experiments:
[1] = target: Lysosomal acid glucosylceramidase (Homo sapiens) (UniProt P04062); assay: Glucocerebrosidase-p2 (AID 348; in the data active = potency below about 10 µM; also: potency is read from the fitted curve at half-maximal effect); conditions: purified GBA, blue fluorogenic substrate, 40 min
Sequence of Lysosomal acid glucosylceramidase (Homo sapiens) (P04062 whole entry, looked up): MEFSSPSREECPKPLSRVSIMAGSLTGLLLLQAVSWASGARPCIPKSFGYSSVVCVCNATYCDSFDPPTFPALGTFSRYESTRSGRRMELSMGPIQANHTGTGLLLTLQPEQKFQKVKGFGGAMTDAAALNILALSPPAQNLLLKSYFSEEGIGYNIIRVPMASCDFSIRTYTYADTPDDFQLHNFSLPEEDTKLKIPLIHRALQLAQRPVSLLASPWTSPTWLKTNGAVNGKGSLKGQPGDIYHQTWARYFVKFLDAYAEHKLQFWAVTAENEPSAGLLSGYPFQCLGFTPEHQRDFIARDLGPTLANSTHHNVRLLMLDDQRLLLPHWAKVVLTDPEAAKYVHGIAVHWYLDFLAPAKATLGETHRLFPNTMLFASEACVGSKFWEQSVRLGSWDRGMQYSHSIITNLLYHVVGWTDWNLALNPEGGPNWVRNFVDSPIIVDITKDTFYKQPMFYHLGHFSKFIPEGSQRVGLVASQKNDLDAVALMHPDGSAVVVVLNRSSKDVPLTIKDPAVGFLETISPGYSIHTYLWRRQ
How it was run: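 Compounds titrated from 0.6 nM upwards against 0.2 nM enzyme in pH 5.9 citric acid/KH2PO4, taurocholate, tween-20; blue fluorogenic substrate 80 uM, 40 min room temperature, stopped and read Ex 365/Em 440 for AC50.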

[2] = AP1 Signaling Pathway (AID 357); conditions: ME-180 AP-1-bla reporter, EGF-induced, beta-lactamase ratio, 5 h; at 7.69 µM (top of the series) unless noted; also: % is scaled to controls: 0 for no effect and ±100 for the full control effect
How it was run: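 Modulation of EGF-driven AP-1 transcription was assessed with a beta-lactamase reporter in ME-180 cells. Compound and EC50 EGF were co-incubated 5 hours at 37 °C before 2.5-hour CCF4 loading at room temperature and dual-emission reading.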

[3] = target: Cytochrome P450 1A2 (Homo sapiens) (UniProt P05177); assay: p450-cyp1a2 (AID 410; calls by dose curve; also: potency is read from the fitted curve at half-maximal effect;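 as to activity change, negative = inhibition: -100% = full effect of reference inhibitor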); conditions: recombinant CYP1A2, luciferin-ME demethylation, luminescence; series mostly up to 11.4 µM
Sequence of Cytochrome P450 1A2 (Homo sapiens) (P05177 whole entry, looked up): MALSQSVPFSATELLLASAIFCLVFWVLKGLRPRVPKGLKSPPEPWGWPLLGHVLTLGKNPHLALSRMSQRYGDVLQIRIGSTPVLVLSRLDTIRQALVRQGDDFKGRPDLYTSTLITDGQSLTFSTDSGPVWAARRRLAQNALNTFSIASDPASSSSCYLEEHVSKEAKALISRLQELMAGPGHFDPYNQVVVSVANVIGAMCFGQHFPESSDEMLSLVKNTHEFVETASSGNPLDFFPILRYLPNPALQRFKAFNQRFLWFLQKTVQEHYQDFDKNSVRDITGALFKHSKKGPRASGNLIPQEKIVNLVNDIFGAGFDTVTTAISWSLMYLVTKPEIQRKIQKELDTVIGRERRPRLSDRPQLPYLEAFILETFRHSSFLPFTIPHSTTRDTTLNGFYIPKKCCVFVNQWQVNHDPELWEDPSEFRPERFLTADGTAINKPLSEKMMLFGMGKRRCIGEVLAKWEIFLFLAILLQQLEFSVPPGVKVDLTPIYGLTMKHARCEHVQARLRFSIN
How it was run: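 Inhibition was calculated relative to 57 uM furafylline (full inhibition). The reaction used human CYP1A2 at 20nM with Luciferin-ME at its Km, 100uM, driven by an NADPH-regenerating system for 60 min at room temperature.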

[4] = NFAT Signaling Pathway (AID 444); conditions: Jurkat NFAT-bla M1, carbachol, beta-lactamase ratio, 5 h; at 7.69 µM (top of the series) unless noted;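 also: carbachol stimulus at about its EC50 of 1 µM final; % is scaled to controls: 0 for no effect and ±100 for the full control effect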
How it was run: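 Jurkat cells carrying an NFAT-driven β-lactamase reporter and co-transfected muscarinic M1 receptor were treated with compound plus carbachol (1 uM final, an EC50 level) for 5 h at 37 °C. CCF4 loading followed for 1 h at RT; 460/530 nm ratio gave %activity.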

[5] = Stat Signaling Pathway (AID 446); conditions: ME-180 SIE beta-lactamase reporter, IL-6 stimulated, 5 h; at 7.69 µM (top of the series) unless noted;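 also: ME-180 cervical cancer cells given 40 pM IL-6 alongside compound; SIE-controlled beta-lactamase reporter measured as 460/530 nm FRET emission ratio; % is scaled to controls: 0 for no effect and ±100 for the full control effect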
How it was run: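 ME-180 cells carrying a SIE-driven beta-lactamase reporter are stimulated with 40 pM IL-6 for 5 h at 37C in the presence of compound. The 460/530 nm FRET substrate ratio is read after 2.5 h at RT. Data are normalised to 300 pM IL-6 and to 125 nM JAK inhibitor controls.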

[6] = target: Glucocorticoid receptor (Homo sapiens) (UniProt P04150); assay: GR-GFP Redistribution (AID 450;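 active = compounds whose dose series gives a full or clear partial fitted curve of increased nuclear translocation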; also: potency is read from the fitted curve at half-maximal effect); conditions: U2OS GR-GFP nuclear translocation, laser cytometry, 2 h
Sequence of Glucocorticoid receptor (Homo sapiens) (P04150 whole entry, looked up, the tested form may be a part): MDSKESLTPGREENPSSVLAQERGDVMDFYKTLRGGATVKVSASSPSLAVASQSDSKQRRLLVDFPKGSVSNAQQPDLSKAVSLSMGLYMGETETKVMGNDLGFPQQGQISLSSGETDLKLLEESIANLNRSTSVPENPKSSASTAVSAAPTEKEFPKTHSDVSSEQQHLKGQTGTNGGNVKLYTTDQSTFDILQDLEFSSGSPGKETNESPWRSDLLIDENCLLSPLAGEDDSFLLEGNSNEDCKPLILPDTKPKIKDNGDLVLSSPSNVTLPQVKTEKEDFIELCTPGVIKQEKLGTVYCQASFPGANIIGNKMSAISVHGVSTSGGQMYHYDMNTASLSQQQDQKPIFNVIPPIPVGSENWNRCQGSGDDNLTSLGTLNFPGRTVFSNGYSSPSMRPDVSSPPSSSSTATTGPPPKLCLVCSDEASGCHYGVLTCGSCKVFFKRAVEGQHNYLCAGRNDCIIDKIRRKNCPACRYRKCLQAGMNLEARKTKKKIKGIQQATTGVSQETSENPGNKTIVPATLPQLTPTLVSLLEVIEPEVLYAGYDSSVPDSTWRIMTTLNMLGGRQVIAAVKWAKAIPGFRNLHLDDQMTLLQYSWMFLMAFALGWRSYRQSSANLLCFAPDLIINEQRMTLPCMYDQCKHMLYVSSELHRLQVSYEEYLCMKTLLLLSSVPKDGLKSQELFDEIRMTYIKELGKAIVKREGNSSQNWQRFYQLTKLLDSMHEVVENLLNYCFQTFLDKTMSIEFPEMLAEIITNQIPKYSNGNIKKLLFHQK

[7] = target: Glucocorticoid receptor (Homo sapiens) (UniProt P04150); assay: GR-EFC Redistribution (AID 451; calls by dose curve; also: potency is read from the fitted curve at half-maximal effect); conditions: CHO-K1 GR-EFC translocation, beta-gal luminescence, 2 h
How it was run: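 CHO-K1 cells stably expressing nuclear-localized β-gal enzyme acceptor and GR fused C-terminally to the enzyme donor fragment; ligand-driven nuclear translocation restores β-gal by complementation. Compounds titrated up to 46 uM final, 2 h at 37 °C; luminescence read.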

[8] = target: Mitogen-activated protein kinase 10 (Mus musculus) (UniProt Q61831); assay: JNK3 AlphaScreen Assay (AID 530); conditions: JNK3 lysate, c-Jun phosphorylation; series mostly up to 11.4 µM;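 also: kinase came from lysate of stimulated human HepG2 cells; signal reports phosphorylation of biotinylated GST-cJun 1-79 at Ser73 with 10 µM ATP; % is scaled to controls: 0 for no effect and ±100 for the full control effect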
How it was run: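 JNK3 came from HepG2 lysates pre-activated with IL-1beta and TNF-alpha and phosphorylated biotinylated GST-cJun (1-79) at 10 uM ATP, pH 7.6, room temperature. Compounds were titrated. AlphaScreen signal used anti-phospho-cJun (Ser73) antibody.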

[9] = target: 3',5'-cyclic-AMP phosphodiesterase 4B (Homo sapiens) (UniProt Q07343); assay: qHTS Assay for Inhibitors of PDE-IV (AID 607; active = well fitted activation curve with a large enough effect in the main read-out, with a control signal flat, not every such curve was filed as active; also: % of control where 0% means no effect); conditions: HEK293 ACTOne CNG channel cells, membrane potential fluorescence; series mostly up to 22.9 µM
Sequence of 3',5'-cyclic-AMP phosphodiesterase 4B (Homo sapiens) (Q07343 whole entry, looked up): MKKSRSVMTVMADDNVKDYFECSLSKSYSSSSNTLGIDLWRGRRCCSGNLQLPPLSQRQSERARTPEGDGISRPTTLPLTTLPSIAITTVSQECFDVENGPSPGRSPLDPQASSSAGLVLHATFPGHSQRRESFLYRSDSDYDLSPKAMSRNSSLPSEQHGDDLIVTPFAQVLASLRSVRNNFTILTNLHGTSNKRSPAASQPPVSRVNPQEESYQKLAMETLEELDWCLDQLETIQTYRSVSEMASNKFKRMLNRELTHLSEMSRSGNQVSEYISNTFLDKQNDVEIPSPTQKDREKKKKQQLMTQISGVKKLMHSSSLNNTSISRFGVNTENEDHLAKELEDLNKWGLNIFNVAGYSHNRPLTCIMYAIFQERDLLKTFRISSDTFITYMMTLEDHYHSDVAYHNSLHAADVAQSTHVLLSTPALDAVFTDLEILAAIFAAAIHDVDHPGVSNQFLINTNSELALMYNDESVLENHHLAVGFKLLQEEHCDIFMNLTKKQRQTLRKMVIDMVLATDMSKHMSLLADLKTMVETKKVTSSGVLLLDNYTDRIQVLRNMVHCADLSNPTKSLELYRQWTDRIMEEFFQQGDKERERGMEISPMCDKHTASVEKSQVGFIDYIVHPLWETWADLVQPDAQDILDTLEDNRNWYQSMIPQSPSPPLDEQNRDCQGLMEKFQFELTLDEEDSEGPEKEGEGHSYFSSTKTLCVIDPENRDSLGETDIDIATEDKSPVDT
How it was run: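 HEK293 ACTOne cells with CNG channel (1000/well), endogenous PDE4; membrane potential dye, compounds up to 22.9 uM final. Fluorescence Ex 535/Em 590; RO 20-1724 (100 uM final) as reference.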

Compound | Potency [1] [µM] | activity change, negative = inhibition [2] [%] | Potency [3] | activity change, negative = inhibition [4] [%] | activity, negative = inhibition [5] [%] | Potency [6] | Potency [7] [µM] | Potency [8] | Potency [9] | activity change, negative = inhibition [3]
CCn1c2ccccc2c2nnc(NCCCO)nc21 | > 11.4 | 7.47 | 1.58 µM (active) | 10.3 | 1 | > 46 µM | > 9.22 | inactive | inactive | –
FC(F)(F)c1nc(SCc2ccc(Cl)cc2)n[nH]1 | > 11.4 | 1.59 | – | -9.79 | -0.49 | > 46 µM | > 9.22 | inactive | inactive | -18.8% [at 2.29 µM]
COc1cc(N=C(N)N=C(N)N)c2ncccc2c1 | > 11.4 | -8.09 | 0.398 µM (active) | 3.48 | -1.33 | > 46 µM | > 9.22 | inactive | inactive | –
O=[N+]([O-])c1ccc2c(c1)Cc1cc(N=Cc3ccc4c(c3)OCO4)ccc1-2 | > 11.4 | -3.82 | 0.794 µM (active) | -8.54 | -4.51 | > 46 µM | > 9.22 | inactive | inactive | –
Cn1c(=O)c2c(ncn2CN2CCN(Cn3cnc4c3c(=O)n(C)c(=O)n4C)CC2)n(C)c1=O | > 11.4 | -1.04 | – | 7.2 | 2.15 | > 46 µM | > 9.22 | inactive | inactive | -18.2% [at 2.29 µM]
O=C(O)CCSc1ncnc2nc[nH]c12 | > 11.4 | 15.6 | inactive | 1.77 | 0.335 | > 46 µM | > 9.22 | inactive | inactive | –
O=S(=O)(O)c1cc(N=[N+]([O-])c2cc(S(=O)(=O)O)c3ccccc3c2)cc2ccccc12 | > 11.4 | 5.38 | 1.26 µM (active) | 8.26 | -2.62 | > 46 µM | > 9.22 | inactive | inactive | –
Cn1c(=S)c2[nH]c(SCCN3CCCC3)nc2n(C)c1=O | > 11.4 | -5.98 | – | 11.4 | -0.274 | > 46 µM | > 9.22 | inactive | inactive | -29.7% [at 2.29 µM]
C[C@@H](N=C(N)N)C(=O)O | > 11.4 | -6.66 | inactive | 16.8 | -6.68 | > 46 µM | > 9.22 | inactive | inactive | –
O=C(O)CCCSc1nc2ccccc2s1 | > 11.4 | 1.43 | inactive | -19.5 | 4.62 | > 46 µM | > 9.22 | inactive | inactive | –
O=C(O)C[C@H](Cc1ccc2c(c1)OCO2)C(=O)O | > 11.4 | 2.2 | inactive | -29.5 | -2.05 | > 46 µM | > 9.22 | inactive | inactive | –
NC(=O)c1csc(-c2ccc(CO)o2)n1 | > 11.4 | -2.81 | inactive | 10.7 | 13.2 | > 46 µM | > 9.22 | inactive | inactive | –
C[C@@]1(CCOCc2ccccc2)NC(=O)NC1=O | > 11.4 | 7.73 | inactive | -2.8 | 8.58 | > 46 µM | > 9.22 | inactive | inactive | –
O=P(O)(O)O[C@@H]1O[C@H](CO)[C@@H](O)[C@H](O)[C@@H]1O | > 11.4 | 4.24 | inactive | 2.61 | 6.12 | > 46 µM | > 9.22 | inactive | inactive | –
NN(CC(=O)O)CC(=O)O | > 11.4 | -2.45 | inactive | -1.35 | -0.699 | > 46 µM | > 9.22 | inactive | inactive | –
O=C(O)[C@@H]1[C@@H](C(=O)NCc2ccccn2)[C@@H]2C=C[C@@H]1O2 | > 11.4 | -9.66 | – | -3.89 | -3.58 | > 46 µM | > 9.22 | inactive | inactive | -0.1% [at 2.29 µM]
CN(CC(=O)O)Cc1oc(CO)cc(=O)c1O | > 11.4 | 6.02 | inactive | 10 | 5.1 | > 46 µM | > 9.22 | inactive | inactive | –
O=C(Nc1nn[nH]n1)c1nc(-c2ccccc2)cc(=O)[nH]1 | > 11.4 | 2.85 | 3.98 µM (active) | 0.574 | -4.08 | > 46 µM | > 9.22 | inactive | inactive | –
C[C@@]12CC[C@@H]3[C@H](CCC4=CC(=O)CC[C@]43C)[C@@H]1CC[C@@H]2C(=O)COS(=O)(=O)c1ccc(Br)cc1 | > 11.4 | -0.601 | inactive | 19 | -0.203 | 0.793 µM (active) | > 9.22 | inactive | inactive | –
CCCCN(c1ccccc1)c1ncnc2c1cnn2C | > 11.4 | -1.19 | 0.631 µM (active) | 12.1 | 5.06 | > 46 µM | > 9.22 | inactive | inactive | –
N#CCCn1c(=O)c(-c2ccccc2)nc2cnc(Oc3cccc(Cl)c3)nc21 | > 11.4 | -25.4 | 2.51 µM (active) | -23.9 | -4.6 | > 9.22 µM | > 46 | inactive | inactive | –
CN(C)S(=O)(=O)Nc1ccccn1 | > 11.4 | 2.01 | inactive | 17.9 | 8.85 | > 46 µM | > 9.22 | inactive | inactive | –
Cc1[nH]c2ccccc2c1-c1cc(-c2cc(-c3c(C)[nH]c4ccccc34)nc(N)n2)nc(N)n1 | > 11.4 | -6.63 | 0.398 µM (active) | 1.59 | -4.41 | > 46 µM | > 9.22 | inactive | inactive | –
O=C(O)c1ccccc1-c1ccccc1C(=O)Nc1ccc2c(c1)Cc1ccccc1-2 | > 11.4 | 6.9 | – | -20.4 | -24.1 | > 46 µM | > 9.22 | inactive | inactive | -7.1% [at 2.29 µM]
Nc1nc(=O)c2[nH]cnc2n1O | > 11.4 | 10.1 | inactive | -5.74 | 7.15 | > 46 µM | > 9.22 | inactive | inactive | –
Nc1nc(N)c(CCCCc2ccccc2)c(N)n1 | > 11.4 | 17.9 | – | 2.59 | 1.49 | > 46 µM | > 9.22 | inactive | inactive | -0.2% [at 2.29 µM]
C=C(Br)CN(C)CC(=C)Br | > 11.4 | 0.791 | inactive | 0.988 | -0.267 | > 46 µM | > 9.22 | inactive | inactive | –
C[N+](C)(C)c1ccc([C@H](N)C(=O)O)cc1 | > 11.4 | -0.163 | inactive | -21.6 | 0.0481 | > 46 µM | > 9.22 | inactive | inactive | –
O=C(O)c1cc(C(=O)O)nc(C(=O)O)c1 | > 11.4 | 7.15 | inactive | 0.674 | 3.63 | > 46 µM | > 9.22 | inactive | inactive | –

Source: PubChem BioAssay (NCATS)
